Data: the supplement of paper PMC13380429

What was measured:
[1] = tested on: Vero E6 infected with SARS-CoV-2; assay: morphology score (similarity to uninfected cells); higher = more like uninfected cells; conditions: 24 h
[2] = tested on: Vero E6 infected with SARS-CoV-2; assay: SARS-CoV-2 infection rate relative to infected DMSO; higher = more infection, active = 60 or less; conditions: 24 h

Nc1nc2c(ncn2[C@@H]2O[C@H](CO)[C@@H](O)[C@H]2O)c(=O)[nH]1 [guanosine] (10 µM)
morphology score [1]: 0.0982 | SARS-CoV-2 infection rate [2]: 106% (inactive)

CCCCCCCCCCC[C@@H](C[C@@H]1OC(=O)[C@H]1CCCCCC)OC(=O)[C@H](CC(C)C)NC=O [orlistat] (10 µM)
morphology score [1]: 0.226 | SARS-CoV-2 infection rate [2]: 100% (inactive)

C[C@]12CCC(=O)C=C1CC[C@@H]1[C@@H]2C(=O)C[C@]2(C)C(=O)CC[C@@H]12 [adrenosterone] (10 µM)
morphology score [1]: -0.109 | SARS-CoV-2 infection rate [2]: 97.5% (inactive)

CC(C)NCC(O)c1ccc([N+](=O)[O-])cc1 (stereo not drawn) [nifenalol] (10 µM)
morphology score [1]: -0.141 | SARS-CoV-2 infection rate [2]: 118% (inactive)

CC1(C)OC[C@H](NC(=O)Nc2ccc(Br)cc2Br)[C@H](c2ccccc2)O1 (10 µM)
morphology score [1]: -0.142 | SARS-CoV-2 infection rate [2]: 112% (inactive)

COc1ccc(CC(C)NCC(O)c2ccc(O)c(NC=O)c2)cc1 (stereo not drawn) [formoterol] (10 µM)
morphology score [1]: 0.0444 | SARS-CoV-2 infection rate [2]: 100% (inactive)

CC[C@H]1OC(=O)[C@@](C)(F)C(=O)[C@H](C)[C@@H](O[C@@H]2O[C@H](C)C[C@H](N(C)C)[C@H]2O)[C@](C)(OC)C[C@@H](C)C(=O)[C@H](C)[C@H]2N(CCCCn3cc(-c4cccc(N)c4)nn3)C(=O)O[C@]12C [solithromycin] (10 µM)
morphology score [1]: 0.351 | SARS-CoV-2 infection rate [2]: 104% (inactive)

CC(C)(N)CC12CC3CC(CC(C3)C1)C2 [somantadine] (10 µM)
morphology score [1]: 0.178 | SARS-CoV-2 infection rate [2]: 96% (inactive)

O=C1NCCN1c1ncc([N+](=O)[O-])s1 [niridazole] (10 µM)
morphology score [1]: 0.233 | SARS-CoV-2 infection rate [2]: 95% (inactive)

Cc1csc(NC(=O)CSc2ccc(-c3ccccc3)nn2)n1 (10 µM)
morphology score [1]: 0.49 | SARS-CoV-2 infection rate [2]: 68.5% (inactive)

CNC(=O)c1ccccc1Nc1nc(Nc2ccc(N3CCOCC3)cc2OC)ncc1Cl (10 µM)
morphology score [1]: -0.217 | SARS-CoV-2 infection rate [2]: 97.5% (inactive)

Nc1nc2c(cnn2CCc2ccccc2)c2nc(-c3ccco3)nn12 (10 µM)
morphology score [1]: -0.139 | SARS-CoV-2 infection rate [2]: 112% (inactive)

CCCC[C@@H](NC(=O)[C@@H](Cc1cn(C(=O)OC)c2ccccc12)NC(=O)[C@H](CC(C)(C)C)NC(=O)N1[C@H](C)CCC[C@@H]1C)C(=O)O (10 µM)
morphology score [1]: 0.0975 | SARS-CoV-2 infection rate [2]: 104% (inactive)

CC(=O)N(CC(O)CO)c1c(I)c(C(=O)NCC(O)CO)c(I)c(C(=O)NCC(O)CO)c1I (stereo not drawn) [iohexol] (10 µM)
morphology score [1]: 0.142 | SARS-CoV-2 infection rate [2]: 104% (inactive)

CC(=O)[C@@]1(O)CC[C@H]2[C@@H]3C[C@H](C)C4=CC(=O)C=C[C@]4(C)[C@@]3(F)[C@@H](O)C[C@@]21C [fluorometholone] (10 µM)
morphology score [1]: 0.02 | SARS-CoV-2 infection rate [2]: 110% (inactive)

Cc1c(C(=O)Nc2ccc(N3C[C@@H](C)O[C@@H](C)C3)nc2)cccc1-c1ccc(OC(F)(F)F)cc1 [sonidegib] (10 µM)
morphology score [1]: -0.0039 | SARS-CoV-2 infection rate [2]: 108% (inactive)

COc1ccccc1OCC(O)CN1CCN(CC(=O)Nc2c(C)cccc2C)CC1 (stereo not drawn) [ranolazine] (10 µM)
morphology score [1]: 0.0908 | SARS-CoV-2 infection rate [2]: 101% (inactive)

CC(C)(Sc1cc(C(C)(C)C)c(O)c(C(C)(C)C)c1)Sc1cc(C(C)(C)C)c(O)c(C(C)(C)C)c1 [probucol] (10 µM)
morphology score [1]: 0.0913 | SARS-CoV-2 infection rate [2]: 100% (inactive)

O=C(COc1ccc(Cl)cc1)N[C@H]1CC[C@H](NC(=O)COc2ccc(Cl)cc2)CC1 (10 µM)
morphology score [1]: -0.175 | SARS-CoV-2 infection rate [2]: 106% (inactive)

Clc1ccc2c(c1)CCc1cccnc1C2=C1CCNCC1 [desloratadine] (10 µM)
morphology score [1]: 0.351 | SARS-CoV-2 infection rate [2]: 76% (inactive)

CN[C@H]1C(=O)N[C@@H]2Cc3ccc(cc3)Oc3cc4cc(c3O[C@@H]3O[C@H](C(=O)O)[C@@H](O)[C@H](O)[C@H]3NC(=O)CCCCCCCCC(C)C)Oc3ccc(cc3Cl)[C@@H](O)[C@@H]3NC(=O)[C@H](NC(=O)[C@@H]4NC(=O)[C@@H](NC2=O)c2cc(cc(O)c2Cl)Oc2cc1ccc2O)c1ccc(O)c(c1)-c1c(O[C@H]2O[C@H](CO)[C@@H](O)[C@H](O)[C@@H]2O)cc(O)cc1[C@@H](C(=O)NCCCN(C)C)NC3=O [dalbavancin] (10 µM)
morphology score [1]: -0.218 | SARS-CoV-2 infection rate [2]: 113% (inactive)

CCNC(C)CN1CCc2c(c(=O)oc3ccccc23)C1 (stereo not drawn) (10 µM)
morphology score [1]: 0.209 | SARS-CoV-2 infection rate [2]: 98% (inactive)

CN(C)[C@@H]1CCc2[nH]c3ccc(NC(=O)c4ccc(F)cc4)cc3c2C1 (10 µM)
morphology score [1]: 0.438 | SARS-CoV-2 infection rate [2]: 70.5% (inactive)

NC1=NC(=O)N([C@H]2C[C@H](O)[C@@H](CO)O2)CN1 (10 µM)
morphology score [1]: 0.0264 | SARS-CoV-2 infection rate [2]: 106% (inactive)
